Laboratory results taken from PubChem BioAssay.
Active and inactive are the calls of the source.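 Rule for the calls: active = inhibition at or above 50% at 10 µM; inactive = inhibition below 50%.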

Assay: inhibitors of Sendai virus-induced IRF3 signaling, primary screen, TLR/RLR signaling modifier project, cell-based, Sendai virus stimulus, luciferase, 10K MLSCN set (AID 602276);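 note: firefly luciferase from ISG56 promoter only with Renilla not read in this screen; 0% = Sendai virus plus DMSO and 100% = medium plus DMSO without virus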
Details: HEK293 RL24 IRF3 luciferase reporter, at 10 µM, stronger effect = higher value

inhibition, inactive:
CCCn1c2c(c(O)c(C(=O)Nc3ccc(C)cn3)c1=O)CCCC2 6.86%
CCCC1(C(=O)OCC)NC(c2ccc(N(C)C)cc2)C2C(=O)N(c3ccccc3)C(=O)C21 (stereo not given) 8.02%
COc1cc(C2C(C(=O)c3ccc(C)o3)=C(O)C(=O)N2c2cc(C)on2)cc(Br)c1O (stereo not given) 13.3%
CCCCc1cc(=O)oc2c(CN3CCCC3)c(O)c(Cl)cc12 20%
Cc1ccccc1-c1nc(CN2CCC(C(=O)NCc3cccnc3)CC2)c(C)o1 7.42%
O=C(Nc1ccc(Cc2ccncc2)cc1)C1CC1 7.94%
Nc1cc(C(=O)O)ccc1Nc1ccc(F)c(F)c1 -5.42%
CSc1nc2c(ccc3ccccc32)o1 -5.19%
CCCCSc1nc2c(cnn2-c2ccc(Cl)cc2)c(=O)[nH]1 16.7%
CC(NO)C(C)(C)NO (stereo not given) 3.35%
CCCCOc1ccc(C(=O)Nc2ccc(N3CCN(C(=O)C(C)C)CC3)cc2)cc1 13.8%
O=c1[nH]c2ccccc2nc1NCCN1CCOCC1 8.81%
CCOC(=O)c1ccccc1NC(=O)COC(=O)C1=COCCO1 15.1%
COCCCNC(=O)C(Cc1ccccc1)NS(=O)(=O)c1ccc2c(c1)c(=O)n(C)c(=O)n2C (stereo not given) -1.6%
Cc1nc2cc(CO)ccc2n1C 2.69%
NCC(O)COc1ccc2c(c1)OCO2 (stereo not given) -1.42%
Nc1nc2sc3c(c2c(=O)s1)CCCC3 -10.3%
COc1cccc(OC)c1C(=O)N1CCN(S(=O)(=O)c2ccccc2)CC1 -2.45%
COc1ccc(C(NC(=O)c2ccco2)c2ccc(OC)c(OC)c2)cc1 (stereo not given) 6.11%
O=C(O)C1CC(=O)N(c2ccc(OCc3ccccc3Cl)cc2)C1 (stereo not given) 18.4%
O=C(CCSc1nnc(-c2ccncc2)o1)Nc1ccccc1 1.76%
CCNS(=O)(=O)c1c(C)cc(N2CCCC2=O)cc1C -1.95%
CN(C)C(CNc1nnnn1-c1ccccc1)c1ccco1 (stereo not given) 8.59%
Cn1c(-c2ccccc2)c(CCO)c2ccccc21 6.84%
CCOC(=O)C1C(=O)NC(SCC(=O)Nc2nccs2)=C(C#N)C1c1ccccc1OCC (stereo not given) 19.6%
c1ccc2nc(-c3nc4ccccc4[nH]3)ccc2c1 11.5%
COc1cc(-c2nc(S(=O)(=O)c3ccccc3)c(N3CCOCC3)o2)cc(OC)c1OC 14.4%
O=C(N1CCN(Cc2ccccc2)CC1)C12CC3CC(CC(C3)C1)C2 17%
CC(=O)c1c(NCCc2ccccc2)cc(C)oc1=O -1.27%
O=C(NCCCN1CCN(CCCNC(=O)c2ccc(F)cc2)CC1)c1ccc(F)cc1 14.8%
C=CCn1c(SCc2cc(=O)n3ccsc3n2)nnc1C1CCCCC1 9.44%
Oc1c(Cl)cc(Cl)c2c1NCCC2 11.2%
CN(C)S(=O)(=O)c1ccc2c(c1)C(CC(=O)O)OC2=O (stereo not given) 17.3%
COc1cc(OC)cc(-n2nnnc2SCC(=O)N2CCCC2)c1 15.1%
CCC(=O)N1CCc2cc(Br)cc(S(=O)(=O)C3(C(=O)OC)CC3)c21 17%
COC(=O)C(C)Sc1nc2c(c(=O)n(C)c(=O)n2C)n1Cc1cccc(C)c1 (stereo not given) 18.9%
Cn1c(SCc2ccc3c(c2)OCO3)nnc1-c1ccccc1 -9.99%
Cc1nn(-c2ccc(F)cc2)c(C)c1NS(=O)(=O)c1ccc(Cl)cc1 13.3%
CC1(C)OC(=O)C(=CNc2ccccc2)C(=O)O1 -10%
CCCCCn1c(CN(C)Cc2ccccc2)nc2c1c(=O)n(C)c(=O)n2C 18.2%
